{"source": "PubChem BioAssay (NCI)", "note": "Compounds without any hit were thinned out: in the full panel of roughly 79,000, 15% have a hit. Unmarked numbers belong to inactive results. No stated cut-off is given here; in the data, active means growth inhibition above about 70%; inactive means the rest. Where a SMILES comes first, the peptide text is derived from it. [ ]: non-standard residue; d: D form. pGlu = O=C1CC[CH](C(=O)O)N1"}
{"experiment": "NCI Yeast Anticancer Drug Screen. Data for the mlh1 rad18 strain (AID 175)", "settings": "S. cerevisiae mlh1 rad18 strain growth inhibition; at 50.0 µM; active compounds read high", "how_it_was_run": "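Compound-treated yeast growth, normalised to vehicle controls. Strain bears defined DNA repair mutations.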", "units": {"growth inhibition": "%"}}
{"smiles": "N/N=C(/c1ccc(Cl)cc1)N1CCOCC1", "growth inhibition": 5.35}
{"smiles": "CCN(CC)CN1C(=O)C2C3C=CC(C2C1=O)C1C2C(=O)N(CN(CC)CC)C(=O)C2C31", "note": "(stereo not given)", "growth inhibition": -45.9}
{"smiles": "Cc1ccc(C)c(NC(=O)CCC(=O)C(C#N)c2nc3ccccc3s2)c1", "note": "(stereo not given)", "growth inhibition": -5.7}
{"smiles": "CCOC(=O)C(NC(N)=O)C(=O)OCC", "growth inhibition": 4.7}
{"smiles": "CC(NC(=O)C(Cc1cnc[nH]1)NC(=O)C1CCC(=O)N1)C(N)=O", "note": "(stereo not drawn) ([pGlu]-His-Ala-NH2; configuration not given here)", "growth inhibition": -25.9}
{"smiles": "CC(=O)Nc1c(C)cccc1[N+](=O)[O-]", "growth inhibition": 3.65}
{"smiles": "CCCC(C)C1(CCC)C(=O)N=C(N)N=C1N", "note": "(stereo not given)", "growth inhibition": -10.5}
{"smiles": "CC(=O)C1=C(O)C(Cc2ccccc2)NC1=O", "note": "(stereo not given)", "growth inhibition": 10.7}
{"smiles": "CC(=O)OC1CCC2C(C)(CCC3C2(C)CCC2(C)C4CC(C)(C)CCC4(C)CCC32C)C1C", "note": "(stereo not given)", "growth inhibition": -11.8}
{"smiles": "COC(=O)c1ccccc1C(=O)c1ccccc1", "growth inhibition": 8.4}
{"smiles": "COc1c2c(cc3c(CCc4ccccc4)cc(=O)oc13)CCC(C)(C)O2", "growth inhibition": -27.3}
{"smiles": "CCOC(=O)C(=O)N1Cc2cc3c(cc2C2CC(O)C(O)CC21)OCO3", "note": "(stereo not given)", "growth inhibition": 5.85}
{"smiles": "OC1=CC(C2CCCCC2)CC(O)=C1", "note": "(stereo not given)", "growth inhibition": -17.1}
{"smiles": "c1ccc(-c2csc3[n+]2CCN3)cc1", "growth inhibition": 14.2}
{"smiles": "NNC(=O)CNC(=O)c1ccccc1", "growth inhibition": -15}
{"smiles": "CCOC(=O)CC1(C)c2nc(NC(C)=O)sc2Cc2sc(NC(C)=O)nc21", "growth inhibition": -15.5}
{"smiles": "CON(C)c1nc(N(C)C)nc(N(C)C)n1", "growth inhibition": 0.9}
{"smiles": "Nc1cc2[nH]cnc2c(=O)[nH]1", "growth inhibition": 30.1}
{"smiles": "COCCNc1cncc(C(N)=O)c1", "growth inhibition": 10.9}
{"smiles": "Nc1nc(N)[n+]([O-])c(N)c1NCO", "growth inhibition": -25.3}
{"smiles": "COc1ccc(/C=C(\\C2=NC(=O)CS2)c2nc3ccccc3[nH]2)cc1", "growth inhibition": -24.9}
{"smiles": "Cc1ccc(-c2c(C#N)c(-c3ccccc3)c(C#N)c(=O)n2NS(=O)(=O)c2ccc(C)cc2)cc1", "growth inhibition": 23.3}
{"smiles": "CN(Nc1ccnc(=O)[nH]1)c1ccccc1", "growth inhibition": 8.8}
{"smiles": "COc1ccc(-c2c3c([nH]c(=S)c2C#N)CCC3)cc1", "growth inhibition": 34.4}
{"smiles": "CCOC(=O)C(C(=O)OCC)C(=O)c1cc(OC)c(OC)c(OC)c1", "growth inhibition": 6.5}
{"smiles": "CN1C/C(=C\\C=C\\c2ccccc2)C(=O)/C(=C/C=C/c2ccccc2)C1", "growth inhibition": 0.2}
{"smiles": "C=C1C(=O)O[C@H]2[C@H]1[C@@H](OC(=O)C=C(C)C)CC1=C[C@@H](C[C@@]3(C)O[C@@H]23)OC1=O", "growth inhibition": 7.85}
{"smiles": "C/C(=C/CNc1ncnc2c1ncn2CCC(=O)O)CO", "growth inhibition": -0.5}
{"smiles": "O=c1[nH]c(=O)n(C2OC(CO)C(O)C2O)cc1OCc1ccccc1", "note": "(stereo not given)", "growth inhibition": -31.5}
{"smiles": "C/C(=N/O)c1c[n+]([O-])ccn1", "growth inhibition": -0.5}
{"smiles": "COc1ccc2oc(=N)c(C(N)=S)cc2c1", "growth inhibition": -2.95}
{"smiles": "Cn1c(-c2ccccc2)c2c(=O)oc3ccccc3c2c1-c1ccccc1", "growth inhibition": 19.1}
{"smiles": "O=[N+]([O-])c1ccc(C=Nc2ccccc2)cc1", "growth inhibition": 26.4}
{"smiles": "COc1cc([N+](=O)[O-])cc2c1OC1(C=C2)Oc2ccccc2N1C", "note": "(stereo not given)", "growth inhibition": -17.9}
{"smiles": "COc1ccc2nc3cc([N+](=O)[O-])ccc3c(Nc3ccc(S(=O)(=O)N=C(N)N)cc3)c2c1", "growth inhibition": 53.9}
{"smiles": "CN(C)c1ccc(N=Nc2ccc(S(=O)(=O)O)cc2)cc1.CN(C)c1ccc(N=Nc2ccc(S(=O)(=O)O)cc2)cc1.[NH-]C1CCCCC1[NH-].[Pt+2]", "growth inhibition": 3.55}
{"smiles": "CC1c2ncnc(N)c2CN1C(=O)c1ccccc1", "note": "(stereo not given)", "growth inhibition": -4.55}
{"smiles": "CC(=O)c1cccc(C(C)=O)c1N=Cc1ccc(Cl)cc1", "growth inhibition": -18.9}
{"smiles": "O=C(/C=C\\c1ccccc1)c1ccc(-c2ccc([N+](=O)[O-])cc2)cc1", "growth inhibition": 22.6}
{"smiles": "CC(NC(=O)OC(C)(C)C)C(=O)C(N)=O", "note": "(stereo not given)", "growth inhibition": -11.5}
